Results: PubChem BioAssay AID504397 (Broad Institute, 2011)
Results with a measured potency or affinity are listed apart. Active and inactive are the calls of the source. The rule behind the calls is not given here.

Experiment: mammalian cell cytotoxicity, dose response, cytotoxicity control, plate reader, cherry-pick samples (AID 504397)
Details: plate reader viability; series mostly up to 35 µM
In the case of `CN(C(=O)COC(=O)c1cc([N+](=O)[O-])ccc1Sc1ccccc1)C1CCS(=O)(=O)C1` (stereo unspecified), the outcome is reported as “inactive”.
In the case of `O=C(C(Cc1ccccc1)N1C(=O)c2ccccc2C1=O)N1c2ccccc2CCc2ccccc21` (stereo unspecified), the outcome is reported as “inactive”.
For `Cc1ccc(NC(=O)CCc2ccc(S(=O)(=O)NC3CCCCC3)cc2)cc1`, the outcome was “inactive”.
With `CN(C(=O)COC(=O)c1cn(-c2ccccc2)nc1-c1ccccc1)C1CCS(=O)(=O)C1` (stereo unspecified) the outcome was “inactive”.
In the case of `CS(=O)(=O)c1ccc(C(=O)OCC(=O)N(CCc2ccccc2)Cc2ccccc2)cc1`, the outcome is reported as “inactive”.
With `CS(=O)(=O)Cc1ccc(C(=O)N(CCc2ccccc2)Cc2ccccc2)cc1` the outcome was “inactive”.
For `CN(C)CCCN(C(=O)c1cc(-c2cccs2)nc2ccccc12)c1nc2ccc(F)cc2s1`, the outcome was “inactive”.
For `CCn1nnnc1SCC(=O)Nc1nc(C)c(C)s1`, the outcome was “inactive”.
With `COC(=O)C1CCCN1S(=O)(=O)c1ccc2ccccc2c1` (stereo unspecified) the outcome was “inactive”.
For `CCn1cc(/C=C(\NC(=O)c2ccccc2F)C(=O)N2CCCC2)c2ccccc21`, the outcome was “inactive”.
In the case of `COc1ccccc1N1CCN(c2ncc(C(=O)N3CCN(c4cccc(Cl)c4)CC3)c3ccccc23)CC1`, the outcome is reported as “inactive”.
With `Cc1cccc(Nc2ccccc2C(=O)OCC(=O)N(C)C2CCS(=O)(=O)C2)c1C` (stereo unspecified) the outcome was “inactive”.
With `CCCCCCCCCCOC(=O)Cn1c(COc2ccccc2C)[n+](C)c2ccccc21` the outcome was “inactive”.
With `N/C(Cc1ccc([N+](=O)[O-])cc1)=N\OC(=O)c1ccc2ccccc2c1` the outcome was “inactive”.
With `CC(/C=N\NC(=O)CN1CCN(S(=O)(=O)c2ccc(C)cc2)CC1)=C\c1ccccc1` the outcome was “inactive”.
In the case of `O=C(Nc1ccc(Cl)c([N+](=O)[O-])c1)C(Sc1ccccc1)c1ccccc1` (stereo unspecified), the outcome is reported as “inactive”.
For `Cc1ccc(/C=N/NC(=O)c2nnn(-c3nonc3N)c2C(C)C)o1`, the outcome was “inactive”.
In the case of `CN(C)S(=O)(=O)c1ccc(NC(=O)/C=C/c2ccccc2Cl)cc1`, the outcome is reported as “inactive”.
For `O=C(c1cnc2n(c1=O)CCS2)N1CCN(C(c2ccccc2)c2ccc(Cl)cc2)CC1` (stereo unspecified), the outcome was “inactive”.
With `CC1(c2ccc(OCC#N)cc2)C=C(c2ccc(OCC#N)cc2)n2nc(C(F)(F)F)nc2N1` (stereo unspecified) the outcome was “inactive”.
For `CCOc1cc(S(=O)(=O)N(Cc2ccccc2)Cc2ccccc2)c(OCC)cc1-n1cnnn1`, the outcome was “inactive”.
In the case of `CC(C)c1c(C(=O)N/N=C/c2c[nH]c3ccccc23)nnn1-c1nonc1N`, the outcome is reported as “inactive”.
For `CCCCNC(=S)N=Nc1c(O)n(Cc2ccccc2)c2ccccc12`, the outcome was “inactive”.
In the case of `CN(C)CCN(C(=O)c1ccc2ccccc2c1)c1nc2ccc(F)cc2s1`, the outcome is reported as “inactive”.
With `COc1cccc(/C=N/NC(=O)c2nnn(-c3nonc3N)c2C(C)C)c1OCc1ccc(F)cc1` the outcome was “inactive”.
In the case of `COc1ccc(C2Nc3ccccc3C(=O)N2Cc2ccccc2)cc1COc1ccccn1` (stereo unspecified), the outcome is reported as “inactive”.
With `COc1ccc(-n2nc(C(=O)NCC(=O)N3CCC(C)CC3)c3ccccc3c2=O)cc1` the outcome was “inactive”.
In the case of `CCn1cc(/C=C(\NC(=O)c2ccccc2)C(=O)N2CCOCC2)c2ccccc21`, the outcome is reported as “inactive”.
In the case of `Cc1ccc(OCCn2c3ccccc3n3nc(C)c(=O)nc23)cc1`, the outcome is reported as “inactive”.
For `O=[N+]([O-])c1ccc(-c2cnc(SC(c3ccccc3)c3ccccc3)[nH]2)cc1`, the outcome was “inactive”.
For `CCn1cc(/C=C(\NC(=O)c2ccccc2F)C(=O)N2CCOCC2)c2ccccc21`, the outcome was “inactive”.
